HCV inh: blocks hepatitis C virus; Huh7.5.1 HCVcc-Cre infection, luciferase reporter, 44 h; Potency, µM (doses to about 41.8 µM), hits mostly inhibitors; 340,000 tested, 3.4% active
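A cell-based infection assay in which seeded cells (1,000 per well) receive test compound after 4 h, are inoculated with HCVcc-Cre at approximately 0.5 moi, and are incubated 44 h before luminescence detection.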
AmpC detergent: inhibitors of E. coli AmpC beta-lactamase with detergent. AmpC hydrolysis of nitrocefin, absorbance 480 nm, 0.01% Triton. AID 485294. 370,000 tested, 0.041% active. P00811. Potency, µM (doses to about 114 µM), most hits filed as inhibitors; also: nearly all actives have a fitted effect of over 25% in size
Target sequence (P00811 whole entry, looked up): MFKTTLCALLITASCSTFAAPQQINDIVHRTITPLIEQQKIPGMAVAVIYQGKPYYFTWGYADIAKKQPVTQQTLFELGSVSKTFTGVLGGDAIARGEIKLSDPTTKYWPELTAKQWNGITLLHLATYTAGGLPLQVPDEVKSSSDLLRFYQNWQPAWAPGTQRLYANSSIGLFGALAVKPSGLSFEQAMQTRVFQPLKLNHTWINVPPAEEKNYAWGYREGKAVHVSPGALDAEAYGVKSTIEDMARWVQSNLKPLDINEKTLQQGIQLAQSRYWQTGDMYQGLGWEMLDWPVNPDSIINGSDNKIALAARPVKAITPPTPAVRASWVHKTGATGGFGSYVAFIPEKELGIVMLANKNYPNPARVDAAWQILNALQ
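20 mM phosphate pH 7.0 + 0.01% (detergent screen) or 0.0001% Triton X-100; 5.3 nM AmpC reagent; cpd preinc 15 min RT; nitrocefin (800 uM stock) to start; A480 q20 s × 4 min; Activity was normalised to no-enzyme and no-compound control wells.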
Pf growth 96h: P. falciparum growth inhibition at 96 hours | Potency, µM (highest dose often 28.7 µM), hits mostly inhibitors | AID 504834 | P. falciparum luciferase reporter growth, 96 h | 320,000 tested, 6.9% active
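96 h incubation, 37 C, 5% CO2, of luciferase-reporter P. falciparum-infected RBCs (2% hematocrit, 0.05% parasitemia final) with test compounds; endpoint luminescence.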
Pf growth 48h: P. falciparum growth inhibition at 48 hours (one generation); P. falciparum luciferase growth in erythrocytes, 48 h; Potency, µM (series often up to 28.7 µM), most hits filed as inhibitors; 310,000 tested, 5.9% active
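Cell-based growth assay: transgenic P. falciparum expressing firefly luciferase, cultured in red cells within RPMI 1640 containing 0.5% w/v Albumax, 24 mM bicarbonate and gentamycin. A drop in luciferase activity indicates inhibition.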
AMA1-RON2 inh: disrupts binding of P. falciparum AMA1 to RON2. AlphaScreen AMA1-biotinylated RON2 peptide binding. Potency, µM (doses to about 58.2 µM), usual class: inhibitors. 360,000 tested, 0.2% active; also: nearly all actives have a fitted effect of over 45% in size
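AMA1 (3D7) with his tag at 25 nM final met compounds first, then biotinylated RON2 peptide at 25 nM; detection used donor plus acceptor beads, 10 µg/mL apiece, read by AlphaScreen after 30 min at room temperature.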
AmpC inh no detg: inhibitors of E. coli AmpC beta-lactamase without detergent | Potency, µM (titrated, usually from 57.1 µM), usual class: inhibitors | 330,000 tested, 0.52% active | P00811 | AmpC nitrocefin hydrolysis, absorbance 480 nm, 0.0001% Triton; also: nearly all actives have a fitted effect of over 20% in size
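AmpC (5.3 nM in the dispensed reagent) in 20 mM phosphate pH 7.0 with 0.01% (detergent screen) or 0.0001% Triton X-100 was preincubated with compounds for 15 min at room temperature. Nitrocefin was then added from an 800 uM solution, and hydrolysis was followed at 480 nm.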
Hits are given with their value; . = inactive; ? = inconclusive; / = no result given; [ ] = another dose, or the depositor's remark. This is a sample that favours compounds with a hit; in the whole collection about 11% have one here. Calls follow the shape of the dose curve; as a rule, active = well fitted curve in the direction sought with a large enough effect; inconclusive = small, poorly fitted or top-dose-only effect, or another doubt; inactive = no such curve, though single readings can be large; an effect the other way counts as inactive or inconclusive.

SMILES | HCV inh | AmpC detergent | Pf growth 96h | Pf growth 48h | AMA1-RON2 inh | AmpC inh no detg
CCOC(=O)C1(Cc2ccccc2)CCN(Cc2cccn2-c2nccs2)CC1 | ? | . | . | . | ? | .
CCOC(=O)C1=C(CNCc2ccccc2)NC(=O)NC1c1ccc(C)cc1 (centres undefined) | / | . | / | / | / | /
N#CCCN1CCN(C(CNS(=O)(=O)c2ccc(Cl)cc2)c2ccccc2)CC1 (centres undefined) | . | . | 5.2µM | . | . | .
CCc1cccc2cc3c(N)c(C(=O)Nc4ccc(S(=O)(=O)N5CCCC5)cc4)sc3nc12 | ? | ? | ? | 11.7µM | . | .
Cc1ccc(S(=O)(=O)NCCCN2CCOCC2)cc1C | . | . | / | . | . | .
CN(CC(=O)Nc1ccc(Cl)cc1)C(=O)c1sccc1-c1ccccc1 | 12.6µM | . | ? | . | . | .
Cc1cc(NC(=O)CCCN2C(=O)/C(=C\c3cccs3)SC2=S)no1 | . | . | . | . | . | .
CCN(CC)CCCNC(=O)c1ccc2c(=O)n(CCc3ccccc3)c(=O)[nH]c2c1 | / | . | / | / | / | /
COc1cccc(CN2CCN(Cc3nc(-c4cccc(F)c4F)oc3C)CC2=O)c1 | ? | . | ? | 13µM | . | .
O=C(O)c1cccc2c1C(=O)N(CC1CCCO1)C2 (centres undefined) | . | . | ? | . | . | .
NS(=O)(=O)c1cccc(NC(=O)c2cc(-c3cccs3)nc3ccccc23)c1 | . | . | ? | ? | . | 18µM
CCC(C(=O)NCCc1ccccc1)n1nc(C)n2c(cc3sccc32)c1=O (centres undefined) | / | . | / | / | / | /
NC(=O)C1CCN(C2=C(NS(=O)(=O)c3ccc(Br)cc3)C(=O)c3ccccc3C2=O)CC1 | . | ? | ? | ? | . | .
COc1cccc(CCNCc2cccc(C(F)(F)F)c2)c1 | . | . | .[1.15 µM] | . | . | .
COc1ccc(C2C=C(c3ccccc3)Nc3nc(NC(=O)c4cccc([N+](=O)[O-])c4)nn32)cc1 (centres undefined) | / | . | / | / | / | /
CCC(C)(C)NC(=O)C(c1cccn1C)N(C(=O)Cn1nnc2ccccc21)c1ccc(OC)cc1OC (centres undefined) | . | ? | . | 8.28µM | . | .
CC1=C(C(=O)N2CCN(c3cccc(Cl)c3)CC2)C2(CCCCC2)OC1=O | / | . | / | / | / | /
CCCCc1ccc(NC(=O)CSc2nc(=O)n(CCN(CC)CC)c3c2CCC3)cc1 | ? | ? | ? | ? | . | ?
O=C1CCN(CCc2ccccc2)CCN1[C@H](CSc1ccc(Br)cc1)c1ccccc1 | . | . | . | . | . | .
O=C1COc2ccc(-c3csc(NCC4CCCO4)n3)cc2N1 (centres undefined) | ? | . | 15µM | / | . | .
CC(C)NC(=O)c1cnn2c1NC(c1cccs1)CC2C(F)(F)F (centres undefined) | 2.82µM | ? | . | . | . | .
Clc1ccc(N/N=C/c2ccncc2)cc1Cl | ? | . | 1.2µM | 2.3µM | . | .
COc1ccc(S(=O)(=O)NCc2ccc3c(c2)OCO3)cc1C | . | . | . | / | . | .
COc1ccc(CCNC(=S)NCCc2ccc(OC)c(OC)c2)cc1OC | ? | . | 13µM | 6.6µM | . | .
CCOc1ccc(Nc2c(S(=O)(=O)c3ccc(Cl)cc3)cnc3ccc(OC)cc23)cc1 | / | . | / | / | / | /
SMILES | HCV inh | AmpC detergent | Pf growth 96h | Pf growth 48h | AMA1-RON2 inh | AmpC inh no detg
CCOc1cccc(C(=O)Nc2cc(C)c(O)c(-c3nc4ncccc4o3)c2)c1 | / | . | / | / | / | /
Cc1cccc(/C(N)=N/OC(=O)COc2ccc(Cl)cc2)c1 | . | . | 2.9µM | ? | . | .
COc1ccc(C(=O)N2CC3(C)CC2CC(C)(C)C3)cc1 (centres undefined) | . | . | . | ? | . | /
Cc1cc(C(=S)N2CCOCC2)c(C)n1-c1ccc(F)cc1 | . | . | . | ? | . | .
COc1ccc(NC(=O)CN(C)S(=O)(=O)c2ccc3c(c2)CCCN3C(C)=O)cc1Cl | / | . | / | / | / | /
COc1ccc(-c2nsc(NC(=O)c3oc4cc(C)c(C)cc4c3C)n2)cc1 | / | . | / | / | / | /
COc1ccc(NC(=O)COC(=O)COc2cccc(Br)c2)cc1OC | . | . | . | . | . | .
COc1ccc(-c2noc(-c3ccc(N4CCN(c5ccc(OC)cc5)CC4)c([N+](=O)[O-])c3)n2)cc1 | / | . | / | / | / | /
COc1cc(-c2nnc(SCC(=O)N(C)C3CCCCC3)o2)cc(OC)c1OC | / | . | / | / | / | /
O=C(Nc1ccccc1Br)C1CCC(=O)N1Cc1ccccc1Cl (centres undefined) | . | . | . | . | . | .
Cc1sc(NC(=O)c2ccco2)c(C(c2ccccc2)N2CCC(C)CC2)c1C (centres undefined) | ? | . | ? | 5.2µM | . | .
COc1ccc(C(=O)Cn2cc[n+](C)c2)cc1 | 11µM | . | . | 12µM | . | .
C#CCOCCOCCOCCNc1nc(N2CCN(C(=O)[C@H](CCC(=O)O)n3cc(C(N)Cc4ccc(O)cc4)nn3)CC2)nc(N2CCN(C(=O)[C@H](Cc3cc4ccccc4[nH]3)n3cc(C(N)CC(C)C)nn3)CC2)n1 (some centres undefined) | / | . | . | . | / | .
CCCN1Cc2cccc(C(=O)Nc3ccc(CN4CCCC4)cc3)c2C1=O | . | ? | / | 9.3µM | .[11.6 µM] | .
Cc1cc(NC(=O)CCn2c(=O)c3cccn3c3cccnc32)ccc1Br | / | . | / | / | / | /
Cc1ccc(C(=O)C(C)Oc2cccc(NC(=O)c3ccco3)c2)cc1 (centres undefined) | . | . | . | 2.94µM | . | .
CC(C)(C)[C@H](N)C(=O)N[C@H]1CCC2C3CC=C4C[C@@H](O)CC[C@]4(C)C3CC[C@@]21C (some centres undefined) | 11µM | / | / | / | . | .
CCOC(=O)c1c(NC(=O)COC(=O)Cc2c[nH]c3ccccc23)sc(C(=O)N(C)C)c1C | 14.1µM | . | ? | ? | . | .
Cc1cc(NC(=O)C(C)(C)C)cc(-c2nc3ncccc3o2)c1O | / | . | / | / | / | /
CCOc1ccccc1NC(=O)c1ccc(F)c(S(=O)(=O)N2CCN(c3ccc(F)cc3)CC2)c1 | / | . | / | / | / | /
O=C(CN1CCN(c2ccccc2O)CC1)Nc1ccccc1C(=O)NCCc1ccccc1 | ? | . | . | . | . | .
COC(=O)Cc1c(C)c2cc3c(c(C)c2oc1=O)OCN(CCc1ccc(F)cc1)C3 | / | . | / | / | / | /
CCCOc1ccc(CNC(=O)c2ccc(C)c(-n3c(C)nc4cccnc43)c2)cc1 | / | . | / | / | / | /
CCOC(CNCc1cc(C)c2[nH]c3ccccc3c2c1C)OCC | 1.8µM | / | / | / | . | /
O=C(Nc1ccc(CN2CCOCC2)cc1)c1ccc(-c2ccc(Br)cc2)o1 | 8.9µM | ? | . | 1.9µM | . | .

From PubChem
